Where a name gives a salt, the structure may show the parent alone.

The experiment relates to Danio rerio larvae (5 dpf). The experiment is described as follows: 1-h baseline activity (% time moving, periods 1-6) minus DMSO control (percentage points); higher = more locomotor activity than DMSO larvae. Conditions: 10 µM; exposure time: 3 h pre-incubation + 3 h imaging. How it is done: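 Wild-type 5 dpf zebrafish larvae (n=48 per drug, 96-well plates, 28.5 °C) were exposed to Tocris FDA-approved library compounds at 10 µM (0.1% DMSO) for 3 h before and 3 h during imaging. Images were taken every 6 s during visual and acoustic stimuli, and larvae were tracked with Z-LaP Tracker. Each measure is the treated-group mean minus the DMSO control mean (n=844), in percentage points. This mapping covers compounds with 5-character plate codes.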
As to `COc1ccc(C(CN(C)C)C2(O)CCCCC2)cc1` (stereo unspecified) [Venlafaxine hydrochloride], the 1-h baseline activity is -22.8.

The record behind these values is the supplement of paper PMC9950053.
